Screens deposited in PubChem BioAssay by several laboratories.
HCT116 bCat-KO – primary screen for growth suppressors in beta-catenin knockout HCT116 cells (colon tumor, human) | 140,000 tested, 1.5% active | viability, % at 10 µM | AID 818, 2007 | HCT116 beta-catenin knockout viability, CellTiter-Glo, 60 h; stronger effect = lower value;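 active = viability at or under a set limit, the compound median less 4 SD, cut at about 6% in these data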;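 also: 0% = Hyamine 1622 control at 20 µM and 100% = untreated cell control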
PTEN del growth – growth suppression of PTEN-null HCT116, primary screen, cell-based, CellTiter-Glo | viability, % at 10 µM | 140,000 tested, 1.2% active | HCT116 PTEN-null viability, 60 h; stronger effect = lower value;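 active = viability at or below a set limit, 4 SD under the median of all tested compounds, cut at about 3.7% in these data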;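 also: PTEN knockout HCT116 line with beta catenin targeted HCT116 as companion control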
Insulin prom up – insulin promoter activators in MIN6 cells, imaging, high-content screening, mouse beta cells; 190,000 tested, 0.3% active; z-score at 5 µM; MIN6 insulin promoter-GFP reporter; stronger effect = higher value;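 active = z-score above 3 at 5 µM with at least 500 cells counted in the well; inconclusive = wells under 500 cells, flagged as cytotoxic or low count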
INS promoter inh – inhibitors of insulin promoter-driven GFP, primary screen, imaging, TRM-6 cells (human fetal islet line), eGFP reporter, cell count. reporter expression induced with tamoxifen. 130,000 tested, 0.9% active. AID 1273, 2008. inhibition, % at 2 µM;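 active = inhibition above the mean plus 3 SD, with well images judged a real hit on visual review, cut at about 60% in these data, passing the limit was not always enough; inconclusive = inhibition over the cutoff but images rejected on review; inactive = inhibition not above the cutoff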
Autophagy HCS – autophagy modulators in MEF cells, primary screen, imaging, high-content, MEF GFP-LC3; 190,000 tested, 0.98% active; MEF GFP-LC3 puncta imaging; test concentration mostly 10 µM; calls only at 10 µM (by protocol);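 active = percentage of spot-positive cells more than 3 SD above its plate mean, without a fluorescence outlier flag or 80% toxicity; inconclusive = no clear call, values can overlap the other calls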;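 also: spot-positive cell cutoff set from DMSO-treated cells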
Lmaj promast – Leishmania major promastigote growth inhibition, primary screen. inhibition, % at 10 µM. Leishmania major promastigotes, resazurin fluorescence viability. 200,000 tested, 9% active; in the data active = inhibition above about 50%;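 also: promastigotes grown with compound for 44 hours at 28 °C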
* hit, by the source's call. Sampled rows, rich in hits. Any-hit rate of the full collection: about 9.6%.

For CC(C)N1CCN(Cc2nc(-c3ccccc3)cs2)CC1CCO (configuration not stated) the results were Insulin prom up 0.25, Autophagy HCS inactive and Lmaj promast 3.
Screening O=[N+]([O-])c1ccc(Nc2ccc(F)cc2)nc1 returned HCT116 bCat-KO 97, PTEN del growth 87, Autophagy HCS inactive and Lmaj promast 1.
COc1ccc(-c2cc(C(=O)Nc3cc(S(=O)(=O)N4CCOCC4)ccc3N3CCOCC3)c3ccccc3n2)cc1 was read as Insulin prom up -3.5, Autophagy HCS inactive and Lmaj promast 65*.
For CCOc1cc(C(c2c(C)[nH][nH]c2=O)c2c(C)[nH][nH]c2=O)ccc1OCc1ccc([N+](=O)[O-])cc1 the results were HCT116 bCat-KO 73, PTEN del growth 67, Insulin prom up 0.07, Autophagy HCS inactive and Lmaj promast 100*.
Screening COc1cccc(CC2(CO)CCN(S(=O)(=O)N(C)C)CC2)c1 returned Insulin prom up -0.02, Autophagy HCS inactive and Lmaj promast -3.
`CCCCNc1ccccc1C(=O)OCC(=O)Nc1ccc(S(N)(=O)=O)cc1` gave HCT116 bCat-KO 87, PTEN del growth 87, Insulin prom up 0.68, INS promoter inh -24, Autophagy HCS inactive and Lmaj promast 78*.
`c1ccc(-c2nc(NCCCN3CCOCC3)c3ccccc3n2)cc1` gave HCT116 bCat-KO 67, PTEN del growth 64, Insulin prom up -1, INS promoter inh -15, Autophagy HCS inactive and Lmaj promast 62*.
For COc1ccc(/C=N/Nc2cc(C)nc(N3CCOCC3)n2)cc1 the results were Insulin prom up 0.16.
For Cc1cccc(Nc2nnc(SCC(=O)Nc3cccnc3Cl)s2)c1 the results were HCT116 bCat-KO 108, PTEN del growth 98, Insulin prom up 1.2, INS promoter inh -13, Autophagy HCS inactive and Lmaj promast 62*.
For O=C(CNS(=O)(=O)c1ccc(Br)s1)N1CCC(N2CCCCC2)CC1 the results were HCT116 bCat-KO 91, PTEN del growth 96, Insulin prom up -0.64, INS promoter inh 48, Autophagy HCS inactive and Lmaj promast 78*.
Screening COc1ccc(CCN(C)Cc2ccc(OCc3ccccc3)c(OC)c2)cc1OC returned HCT116 bCat-KO 54, PTEN del growth 55, Insulin prom up -1.4, Autophagy HCS inactive and Lmaj promast 64*.
`Cc1ccccc1CSCC(=O)Nc1ccccc1-c1ccccc1` gave HCT116 bCat-KO 81, PTEN del growth 64, Insulin prom up -0.35, INS promoter inh -64, Autophagy HCS inactive and Lmaj promast 9.
For CC(=O)Nc1ccc(S(=O)(=O)NCCC(=O)Nc2ccc(C)c(Cl)c2)cc1 the results were HCT116 bCat-KO 91, PTEN del growth 95, INS promoter inh -25, Autophagy HCS inactive and Lmaj promast 3.
For CN(C)S(=O)(=O)c1ccc(C(=O)NNc2nc(-c3ccccc3)c3cc(Br)ccc3n2)cc1 the results were HCT116 bCat-KO 64, PTEN del growth 59, Insulin prom up -0.2, INS promoter inh 6, Autophagy HCS inactive and Lmaj promast 71*.
Screening Fc1ccccc1NC(=S)Nc1ccc(CN2CCOCC2)cc1 returned Insulin prom up 1.1, Autophagy HCS inactive and Lmaj promast 5.
For COc1ccc(NC(=O)CC2C(=O)N(C)C(=S)N2CCc2ccccc2)cc1 (configuration not stated) the results were HCT116 bCat-KO 58, PTEN del growth 50, Insulin prom up -0.23, INS promoter inh 7, Autophagy HCS inactive and Lmaj promast 9.
Screening COc1ccc(C(=O)Nc2ccc(S(=O)(=O)Nc3nccnc3OC)cc2)cc1 returned HCT116 bCat-KO 93, PTEN del growth 92, Insulin prom up 0.44, INS promoter inh 24, Autophagy HCS inactive and Lmaj promast -1.
Screening Cc1ccc(C(C)C)c(OCc2ccc(C(=O)N/N=C/c3cccc(O)c3O)cc2)c1 returned HCT116 bCat-KO 7, PTEN del growth 9, Insulin prom up inconclusive, INS promoter inh -21, Autophagy HCS inactive and Lmaj promast 100*.
`CCn1c(SCC(=O)NC2CCCc3ccccc32)nnc1-c1ccncc1` (configuration not stated) gave HCT116 bCat-KO 97, PTEN del growth 95, Insulin prom up -0.5, INS promoter inh 7, Autophagy HCS inactive and Lmaj promast -5.
COc1ccc(NC(=O)N2CCCC2C(=O)Nc2ccccc2)cc1 (configuration not stated) was read as HCT116 bCat-KO 104, PTEN del growth 91, Insulin prom up -0.56, INS promoter inh 19, Autophagy HCS inactive and Lmaj promast -2.
`COc1cccc(C2=NC(C)(C)NC(c3ccccc3O)C2)c1` (configuration not stated) gave HCT116 bCat-KO 11, PTEN del growth 19, Insulin prom up -0.42, Autophagy HCS inactive and Lmaj promast 97*.
Screening CC(C)c1nnc(NC(=O)c2ccc3c(c2)OCO3)s1 returned Insulin prom up -0.07, INS promoter inh -63, Autophagy HCS inactive and Lmaj promast 0.
For COc1ccccc1N(CC(=O)N/N=C/c1c(O)ccc2ccccc12)S(C)(=O)=O the results were HCT116 bCat-KO 8, PTEN del growth 8, Insulin prom up -0.9, INS promoter inh 12, Autophagy HCS inactive and Lmaj promast 99*.
CCN(CC)S(=O)(=O)c1ccc2nc(SC)sc2c1 was read as HCT116 bCat-KO 89, PTEN del growth 90, Insulin prom up -0.14, INS promoter inh 79*, Autophagy HCS inactive and Lmaj promast 4.
Screening Cc1ccc(C2CC(=O)NC(SCc3ccccc3)=C2C#N)cc1 (configuration not stated) returned HCT116 bCat-KO 95, PTEN del growth 93, Insulin prom up -1, INS promoter inh 51, Autophagy HCS inactive and Lmaj promast 61*.
COc1ccc(C)cc1NC(=O)CSc1nnc(CC(=O)Nc2ccccc2C)n1C was read as HCT116 bCat-KO 87, PTEN del growth 81, Insulin prom up 0.21, INS promoter inh 67*, Autophagy HCS inactive and Lmaj promast 7.
Screening COc1ccc(Cl)cc1N(CC(=O)NC(C)(C)C)S(=O)(=O)c1ccc(C)c([N+](=O)[O-])c1 returned HCT116 bCat-KO 79, PTEN del growth 74, Insulin prom up 0.85, INS promoter inh -45, Autophagy HCS inactive and Lmaj promast 96*.
For Cc1cc(C)cc(NC(=O)/C=C/c2ccc([N+](=O)[O-])s2)c1 the results were HCT116 bCat-KO 26, PTEN del growth 14, Insulin prom up 6*, Autophagy HCS inactive and Lmaj promast 82*.
